According to PubChem BioAssay (Tox21):
Inconclusive results are not listed. Entries that show only a call come without a potency. The source made the active and inactive calls. Calls follow the shape of the dose curve; as a rule, active = well fitted inhibition curve with a large enough effect in the repeat runs; inconclusive = weak or mixed curves; inactive = no such curve, though single readings can be large or run the other way.

biological target: Cytochrome P450 2C9 (Homo sapiens) (UniProt P11712); assay: Cytochrome P450 Family 2 Subfamily C Member 9 (CYP2C9) small molecule antagonists: luciferase reporter qHTS assay (AID 1671198); conditions: P450-Glo CYP2C9 enzyme assay, luciferin luminescence; series mostly up to 115 µM; also: nearly all actives have a fitted effect of over 50% in size
Description: U.S. Tox21 Program National Center for Advancing Translational Sciences [NCATS] U.S. Environmental Protection Agency [EPA] National Institutes of Environmental Health Sciences [NIEHS] National Toxicology Program [NTP] U.S. Food and Drug Administration [FDA] Tox21 Assay Overview: Cytochrome P450 (CYP) enzymes are membrane-bound hemeproteins that play a key role in metabolism of drugs and xenobiotics. Evaluation of the effect of chemicals on CYP isozymes is useful to minimize the adverse drug reactions and toxicities in drug development process. Tox21 chemicals were tested for their effect on CYP enzyme activities by using P450-Glo (TM) screening systems (Promega Corporation, Madison, WI). These systems provide a luminescent method containing proluciferin substrates and are converted to luciferin products by CYP isozymes. The luciferin products formed are detected with a luciferin detection reagent, and the amount of light produced is proportional to CYP activity. P450-Glo (TM) CYP2C9 screening system (Catalog. No. V9790) was used to detect the compounds that interfere in CYP2C9 activity.
Tox21 Assay Protocol Summary: Two ul of enzyme-substrate mix was dispensed into medium binding white/solid 1536-well plates (Greiner Bio-One North America Inc., Monroe, NC) using a BioRaptr Flying Reagent Dispenser (FRD, Beckman Coulter, Brea, CA). […] The assay plates were incubated at room temperature for 10 min. Then 2 ul of NADPH regeneration solution was added to each well of the assay plates using an FRD and incubated at 37C for 1 h. The reaction was stopped by adding 4 ul of detection reagent using an FRD and after 20 min incubation at room temperature the luminescence signal was measured using a ViewLux plate reader (Perkin Elmer, Shelton, CT). Data were expressed as relative luminescence units.
Potency is read from the fitted curve at half-maximal effect.

Cytochrome P450 2C9 (Homo sapiens), sequence (P11712 whole entry, looked up): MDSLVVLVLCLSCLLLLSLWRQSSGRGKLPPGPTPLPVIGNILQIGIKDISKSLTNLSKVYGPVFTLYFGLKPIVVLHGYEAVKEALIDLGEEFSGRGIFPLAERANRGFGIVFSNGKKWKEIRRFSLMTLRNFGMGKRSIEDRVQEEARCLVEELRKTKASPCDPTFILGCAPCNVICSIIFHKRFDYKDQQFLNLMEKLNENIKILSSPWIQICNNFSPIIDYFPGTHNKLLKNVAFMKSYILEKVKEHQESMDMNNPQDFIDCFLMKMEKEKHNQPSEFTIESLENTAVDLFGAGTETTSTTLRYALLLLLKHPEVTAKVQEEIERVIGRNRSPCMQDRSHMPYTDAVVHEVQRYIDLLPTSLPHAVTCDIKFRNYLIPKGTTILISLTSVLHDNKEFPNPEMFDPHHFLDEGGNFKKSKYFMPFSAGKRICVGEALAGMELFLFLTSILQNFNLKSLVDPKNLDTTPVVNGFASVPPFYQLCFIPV

| SMILES | Potency | activity change, negative = inhibition |
| --- | --- | --- |
| Cc1cccc(C)n1 | inactive |  |
| CC(C)=C1CC[C@@H](C)CC1=O | inactive |  |
| O=S(=O)(O)CCCN1CCOCC1 | inactive |  |
| CC(C)c1cccc(C(C)C)c1N1C(=O)c2ccc(O)cc2C1=O | 12.6 µM (active) |  |
| CCCCCCCCCCCCCc1ccccc1 | inactive |  |
| CC(NCCC(c1ccccc1)c1ccccc1)c1ccccc1 (stereo not given) | 15.5 µM (active) |  |
| O=C(Oc1ccccc1)c1cccc(C(=O)Oc2ccccc2)c1 | 7.48 µM (active) |  |
| C[C@@]12C(=O)OC(=O)[C@]1(C)C1CCC2O1 | inactive |  |
| Cc1cccc(N(C)C)c1 | inactive |  |
| CCCCCCCCC(C)=O | inactive |  |
| NCCCCCCNCCCCCCN | inactive |  |
| CCCCCCOc1ccc(O)cc1 | 39.9 µM (active) |  |
| CC=O | inactive |  |
| COc1cc(C(=O)NS(=O)(=O)c2ccccc2C)ccc1Cc1cn(C)c2ccc(NC(=O)OC3CCCC3)cc12 | 15.5 µM (active) |  |
| C=C1C(C)(C)[C@@]2(Cl)C(Cl)[C@]1(Cl)C(Cl)(Cl)C2(Cl)Cl (stereo not given in full) | 13.9 µM (active) |  |
| Cc1ccc(CCn2c3c(c4cc(Cl)ccc42)CN(C)CC3)cn1 | inactive |  |
| CC(C)(C)c1n[nH]c(=O)n(N)c1=O | inactive |  |
| CCN(CC)CCCN(c1ccccc1)C1Cc2ccccc2C1 | inactive |  |
| CCCN(CCc1cccs1)[C@H]1CCc2c(O)cccc2C1 | 15.5 µM (active) |  |
| CCNc1nc(NC(C)CC)nc(OC)n1 (stereo not given) | inactive |  |

| SMILES | Potency | activity change, negative = inhibition |
| --- | --- | --- |
| Nc1ncnc2c1ncn2[C@@H]1O[C@H](COP(=O)(O)O)[C@@H](O)[C@H]1O | inactive |  |
| C=CC(C)(CCC=C(C)C)OC(=O)/C=C/c1ccccc1 (stereo not given) | 6.33 µM (active) |  |
| C/C=C/CO | inactive |  |
| CCC(C)c1ccccc1 (stereo not given) | inactive |  |
| OCCN1CN(CCO)CN(CCO)C1 | inactive |  |
| CCOC(=O)CN | inactive |  |
| CCN(CC)CCSC(=O)C(c1ccccc1)c1ccccc1 | 17.4 µM (active) |  |
| C[C@]12CC[C@H]3C(=CCc4cc(O)ccc43)[C@@H]1CCC2=O | 35.6 µM (active) |  |
| O=C=NCc1cccc(CN=C=O)c1 | 6.74 µM (active) |  |
| CCCCOC(=O)C(C)CC (stereo not given) | inactive |  |
| O=S(=O)(O)c1cc(S(=O)(=O)O)c2ccc3c(S(=O)(=O)O)cc(S(=O)(=O)O)c4ccc1c2c43 |  | -1.93% [at 23.6 µM] (inactive) |
| O=Cc1ccc(F)cc1 | inactive |  |
| O=C1C=CC(=O)N1c1ccccc1 | 28.3 µM (active) |  |
| CCCCCCCC(OC)OC | inactive |  |
| CCCCCCC(C)Nc1ccc(Nc2ccccc2)cc1 (stereo not given) | 7.1 µM (active) |  |
| O=C(Nc1ccc(Cl)c(Cl)c1)c1cc(Cl)cc(Cl)c1O | 11.2 µM (active) |  |
| O[C@@H](c1cc(C(F)(F)F)nc2c(C(F)(F)F)cccc12)[C@H]1CCCCN1 | inactive |  |
| CCC(C)C(=O)OC (stereo not given) | inactive |  |
| OCCCc1cccnc1 | inactive |  |
| CCN1CCN(c2cc(-c3ccc(F)cc3)c3c(n2)CCCCCC3)CC1 |  | -5.46% [at 23.6 µM] (inactive) |
